Where “and” joins values, the source holds several entries; their conditions need not be identical. Equal values may be shown once. About 83,000 compounds went through this panel and 20% of them were active in at least one assay; those are over-represented in the sample as a whole.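 How to read the values: 0–100, growth inhibition (40 = 60% inhibited); 0, no net growth; -100 to 0, cell death (-40 = 40% of starting cells died; -100 = all dead).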 A number with no mark means an inactive call. Calls of active or inactive are those of the source. The calls were made as follows: active = growth percent below 10; inactive = the rest.
test system: UACC-257 melanoma; test: NCI-60 one-dose screen, 48 h (100 = growth as untreated, 0 = no growth, -100 = all killed); conditions: 10 µM unless noted

Compound	growth
CCOC(=O)C1=C(C)N=C2SC=C(c3ccc(F)cc3)N2[C@H]1c1cn(-c2ccccc2)nc1-c1ccc(Cl)cc1	81.5%
CCN(C(=O)N1CCN(c2cc3c(cc2F)c(=O)c(C(=O)O)cn3C2CC2)CC1)c1nc(-c2ccccc2)cs1	74.1%
O=C(/C=C/c1ccc(Cl)s1)c1ccc(Cl)s1	101% and 103%
C=CCOc1ccc(/C=C2\SC(=S)N(CCc3ccc(O)cc3)C2=O)cc1	92.6%
Cc1c(CC(=O)OCCO)cc(-c2ccc(Cl)cc2)n1-c1ccccc1	98.9%
CC1(C)C(N)=Nc2cc(OCCCN3Cc4ccc(OCCc5cn(CC(=O)N6CCC(CCN7CCCC7)CC6)nn5)cc4C3)c(OCC3CC3)cc21	112%
O=C1OCC2=C1C(c1cccc(C(F)(F)F)c1)c1cc3c(cc1N2CCO)OCCO3 (centres undefined)	65.3%
N#CC1=C(N)Oc2c(sc3c(Br)cccc23)C1c1ccccn1 (centres undefined)	51.1%
O=C1c2cccc3cccc(c23)C(=O)N1N1C(=O)c2cccc3c(N4CCNCC4)ccc(c23)C1=O	95.2%
O=C(Nc1ccc(F)cc1)c1cc2cc(Nc3nc(-c4ccccc4)nc4ccccc34)ccc2oc1=O	96.6%
O=C1c2cc3c(cc2-c2c1c1ccc(Cl)cc1c(=O)n2CCCn1ccnc1)OCO3	-3.1% (active)
COc1ccc(C/C(C)=C(/c2ccc(OCCN3CCCC3)cc2)c2ccc(OC(=O)NCc3ccccc3)cc2)cc1	107%
CCCO/N=C/c1ccccn1	102% and 96.8%
COc1ccc(-c2csc(NC(=O)CN3CCN(CCO)CC3)n2)cc1NS(=O)(=O)c1cccc2c(N(C)C)cccc12	68.4%
Cc1ccc(-c2nc3nc(-c4ccccc4)nc(N4CCN(S(=O)(=O)c5ccccc5)CC4)c3o2)cc1	99%
CCOc1nc(-c2ccccc2)cc2c(O)c(C(=O)N/N=C/c3ccc(N(C)C)cc3)[nH]c(=O)c12	125%
C/C(=C(\c1ccc(OCCN2CCOCC2)cc1)c1ccc(OC(=O)C2CCCCC2)cc1)c1ccc(Cl)cc1	99%
COc1ccc2c(c1)CC[C@@H]1[C@@H]2CC[C@]2(C)C3C(=CCC4C(=O)N(c5ccccc5)C(=O)C43)C[C@@H]12 (some centres undefined)	86.1%
CC(=O)c1c(C)nc2ccccc2c1/C=C/c1cccc(C)c1	73.5%
CCN(CC)CC#CCOC(=O)[C@]1(C)CCC[C@]2(C)c3ccc(C(C)C)cc3CC[C@@H]12	86.2%

Compound	growth
O=C1/C(=C/c2ccc(-c3ccccc3C(F)(F)F)o2)SC(=S)N1CCc1ccc(O)cc1	67%
COc1ccc(-c2[nH]c3ccccc3c2-c2ccc(OC)cc2)cc1	72%
O=C(CN1C(=O)S/C(=C\C(Cl)=C\c2ccccc2)C1=O)NC1C=CS(=O)(=O)C1 (centres undefined)	45.2%
CCOC(=O)N(O)c1ccc(/C=C/c2ccccc2)cc1	-40.5% (active) and -36.8% (active)
COc1cc(/C=C2/C=C(c3ccc(C(C)(C)C)cc3)N(CCc3ccc(S(N)(=O)=O)cc3)C2=O)cc(OC)c1OC	62.2%
O=[N+]([O-])c1cc(C(F)(F)F)ccc1Sc1ccc(C(F)(F)F)cc1[N+](=O)[O-]	76.3%
O=C(N=Nc1c(O)[nH]c2ccccc12)Nc1ccccc1Cl	92%
Nc1n[nH]c2cccc(C#Cc3cccc(NC(=O)c4ccc(N5CCOCC5)c(C(F)(F)F)c4)c3)c12	17.6%
COc1ccc(Oc2nc(Nc3ccc(N4CCOCC4)cc3)ncc2NC(=O)c2cc(OC)cc(OC)c2)cc1	99%
COc1cc(F)c(/C=C/c2cc(/C=C/c3cc(OC)c(OC)cc3F)n(-c3cc(F)cc(F)c3)n2)cc1OC	24%
[Cu+].[NH-][C@H]1C[N-]C(=O)[C@H]([C@H]2CCN=C(N)N2)[N-]C(=O)/C(=C\NC(N)=O)[N-]C(=O)[C@H](CNC(=O)C[C@@H](N)CCCN)[N-]C(=O)[C@H](CO)[N-]C1=O	99.8%
COc1cc(N=Nc2ccc(O)c3ncccc23)c2ncccc2c1	74.4%
O=S(=O)(O)c1ccc(N=Nc2ccc(N=Nc3cccc4ccccc34)c(S(=O)(=O)O)c2)cc1	107%
COc1ccc(-c2cc(-c3cccnc3)nc3sc4c(Cl)nnnc4c23)cc1OC	78.4%
C=C1C(=O)O[C@@H]2[C@H]3[C@H](COC(C)=O)[C@@H](OC(C)=O)C[C@H]3C(=C)[C@@H](O)C[C@@H]12	83.3%
CCCn1nc(C(=O)N2CCCCC2)c2c1CCC(N1CCC(c3ccncc3)CC1)C2 (centres undefined)	102%
CN1CCN(c2ccc(/C=C/C(=O)c3ccc(O)cc3)cc2)CC1	96.1%
CCN(c1cc(-c2ccc(CN3CCC(/C=C/S(=O)(=O)c4ccccc4)CC3)cc2)cc(C(=O)NCc2c(C)cc(C)[nH]c2=O)c1C)C1CCOCC1	75.4%
Cc1ccc(-c2nc3nc(-c4ccc(Cl)cc4)nc(N4CCCNCC4)c3o2)cc1	103%

From PubChem BioAssay (NCI)
